Experimental data reported in PubChem BioAssay AID485346 (Sanford-Burnham Center for Chemical Genomics, 2010).
Screen size: about 330,000 compounds; about 10,000 (3%) were called active. What follows is part of a selection rich in actives, with near analogues and random picks from the rest. Values without a mark were called inactive.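 How the source made its calls: active means inhibition of at least 50% at 8 µM in the primary screen; inactive means the rest.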

Target: Protein Mdm4 (Homo sapiens) + E3 ubiquitin-protein ligase Mdm2 (Homo sapiens) (UniProt O15151+Q00987)
Sequence (O15151 whole entry, looked up): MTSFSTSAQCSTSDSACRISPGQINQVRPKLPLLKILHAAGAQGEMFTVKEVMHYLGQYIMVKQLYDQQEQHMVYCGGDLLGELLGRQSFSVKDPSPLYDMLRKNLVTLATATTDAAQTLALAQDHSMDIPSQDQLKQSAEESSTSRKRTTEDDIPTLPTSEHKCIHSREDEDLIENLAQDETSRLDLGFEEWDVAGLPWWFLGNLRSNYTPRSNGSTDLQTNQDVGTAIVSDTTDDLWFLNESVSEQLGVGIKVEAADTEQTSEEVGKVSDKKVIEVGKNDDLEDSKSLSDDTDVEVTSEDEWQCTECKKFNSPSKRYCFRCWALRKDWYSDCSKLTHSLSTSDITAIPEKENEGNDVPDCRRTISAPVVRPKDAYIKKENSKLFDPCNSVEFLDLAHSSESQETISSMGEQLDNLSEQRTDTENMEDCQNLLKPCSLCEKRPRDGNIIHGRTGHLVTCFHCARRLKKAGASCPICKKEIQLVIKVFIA
Sequence (Q00987 whole entry, looked up): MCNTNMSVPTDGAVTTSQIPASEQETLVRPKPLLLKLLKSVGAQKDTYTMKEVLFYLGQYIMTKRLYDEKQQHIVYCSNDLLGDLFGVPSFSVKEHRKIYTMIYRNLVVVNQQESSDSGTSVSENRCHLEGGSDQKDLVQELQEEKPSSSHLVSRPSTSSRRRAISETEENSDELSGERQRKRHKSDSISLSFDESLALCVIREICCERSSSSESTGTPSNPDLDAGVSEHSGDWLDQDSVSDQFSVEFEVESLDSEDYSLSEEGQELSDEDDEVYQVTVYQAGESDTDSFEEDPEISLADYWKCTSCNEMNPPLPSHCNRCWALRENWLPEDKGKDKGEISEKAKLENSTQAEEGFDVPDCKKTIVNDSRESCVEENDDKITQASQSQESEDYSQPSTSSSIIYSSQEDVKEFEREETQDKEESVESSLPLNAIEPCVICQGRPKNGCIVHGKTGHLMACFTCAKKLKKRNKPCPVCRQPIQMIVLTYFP
Assay: inhibitors of human Mdm2-MdmX association, primary screen, cell-based, luminescence, split luciferase, SaOS-2, uHTS (AID 485346)
Details: SaOS-2 split-luciferase Mdm2/MdmX complementation, at 8 µM, hits give high values

Point of comparison: `CCN(CC)CCN(C(=O)c1ccc(S(=O)(=O)N2CCOCC2)cc1)c1nc2cc3c(cc2s1)OCCO3`, inhibition 4.55%. Against it:
- CCc1ccccc1NC(=O)c1ccc2snnc2c1 — higher, 25.3%
- O=C(Nc1cccc(Br)c1)c1ccc2snnc2c1 — lower, -3.74%
- CC(C)[C@@H](C(=O)O)N(Cc1cccc(CN([C@H](C(=O)O)C(C)C)S(C)(=O)=O)c1)S(C)(=O)=O — higher, 9.86%
- CCN(CC)S(=O)(=O)c1ccc(Cl)c(NC(=O)c2ccncc2)c1 — higher, 11.7%
- Cc1cccc(NC(=O)c2cccnc2Cl)n1 — lower, 2.81%
- COc1ccc(OC)c(NC(=O)c2ccc3c(c2)CCN3S(C)(=O)=O)c1 — higher, 15.2%
- COCc1cc(C)nc2sc(C(=O)NC3CCCCC3)c(N)c12 — higher, 7.84%
- COc1ccc(N(C(=O)c2ccc(C)cc2)S(=O)(=O)c2cccs2)cc1 — higher, 17.4%
- CN(C)c1ccc2c(=O)[nH][nH]c(=O)c2c1 — lower, 4.05%
- O=C(NCc1cccs1)c1ccc2c(c1)ncn2C1CCCC1 — lower, -11.4%
- CCOC(=O)C1CCN(Cc2c(C(=O)N3CCOCC3)nc3c(C)cccn23)CC1 — higher, 15.2%
- COCCCNc1nc2c(-c3cccc(C(F)(F)F)c3)nnn2c2ccccc12 — higher, 17.3%
- COC(=O)Cn1nc(-c2ccccc2)c2cc(Cl)ccc21 — higher, 10.1%
- CC1CCCN(c2ccc(C(=O)NCCc3ccccc3)cn2)C1 (centres undefined) — lower, -61.6%
- O=c1oc2ccccc2c(NC2CCCCC2)c1NS(=O)(=O)c1ccc(Cl)cc1 — higher, 14.1%
- S=c1[nH]nc2c3c4c(sc3ncn12)CCCC4 — higher, 14%
- O=C1N[C@@H](c2ccccc2)COC(=O)[C@H](Cc2ccc(F)cc2)C/C=C\C[C@@H]1CC(=O)N(CCO)Cc1ccccc1 — higher, 9.71%
- O=C1CCC/C=C/C[C@@H](CC(=O)N(CCO)Cc2ccccc2)C(=O)NC[C@H](c2ccccc2)O1 — lower, -21.8%
- Cn1c(CCNS(=O)(=O)c2ccc(F)cc2)nnc1SCc1cccnc1 — higher, 13.7%
- CN[C@H](C(=O)NC[C@H]1O[C@@H](n2cnc3c(N)ncnc32)[C@H](O)[C@@H]1O)[C@@H](C)OCc1ccccc1 — higher, 16.8%
- COc1ccc2cc(C3=CC(=O)C[C@H](c4ccc5c(c4)OCO5)C3)ccc2c1 — lower, 3.41%
- CC(C)(O)C(=O)NN(C(=O)c1ccccc1)c1cccc(Br)c1 — lower, -9.41%
- COC(=O)N(NC(=O)C(O)(C(C)C)C(C)C)c1ccccc1 — lower, -17.3%
- Cc1ccc(N(NC(=O)C(C)(C)O)C(=O)c2ccccc2)cc1C — lower, -3.58%
- CCCCCNC(=O)C1c2ccccc2Oc2ccccc21 — lower, -5.28%
- CCn1cc(C(=O)N[C@@H](C)C(=O)NCCO)c(=O)c2cc3c(cc21)OCO3 — lower, -4.24%
- Cc1ccc(N(CC(=O)NCC2CCCO2)C(=O)CNS(=O)(=O)c2ccc(Cl)cc2)cc1 (centres undefined) — lower, -1.2%
- Cc1ccc2c(c1)N(CCCC(=O)NCc1cccnc1)C(=O)CO2 — higher, 5.4%
- CSCC[C@H](NC(=O)NCc1cccs1)C(=O)O — lower, 3.11%
- O=C(CCc1nc2ccccc2c(=O)[nH]1)OCC(=O)c1cccc(Cl)c1 — higher, 30.6%
- O=C(Cc1nc2ccccc2[nH]c1=O)c1ccc(Cl)cc1 — lower, -186%
- CCCN(CCC)c1c([N+](=O)[O-])c(=O)oc2ccccc12 — lower, -1.56%
- Cc1cccc(-n2c(C)cc(/C=N/NC(N)=S)c2C)c1 — lower, -13.2%
- Cc1ccc(-n2nc(C)c(/C=N/NC(=O)c3cccs3)c2Cl)cc1 — lower, 3.87%
- CCC1CCC2(CC1)NC(=O)N(CC(=O)Nc1ccc(OC)cc1)C2=O (centres undefined) — higher, 18.6%
- CCN(CC(=O)Nc1ccc(NC(C)=O)cc1)C(=O)C1CC(=O)N(Cc2ccc(C)cc2)C1 (centres undefined) — lower, -26.3%
- CCN(CC)c1ccc(C(=O)c2cnc(/N=C/N(C)C)s2)cc1 — lower, -23.2%
- COCCCNC(=S)NC(=O)c1ccccc1 — lower, -18.2%
- Cc1ccc(NC(=S)NC(=O)c2ccc(-c3ccccc3)cc2)cc1 — higher, 12.8%
- CC1(C)C[C@H]2C3=CCC4[C@@]5(C)CC[C@H](O)[C@](C)(CO)C5CC[C@@]4(C)[C@]3(C)C[C@@H](O)[C@@]2(CO)[C@@H](O)[C@@H]1O (some centres undefined) — higher, 17.8%
- O=C(Nc1cccc2cccnc12)c1cccc(Cl)c1 — lower, -3.29%
- COc1ccc(NC(=O)c2ccco2)cc1NC(=O)c1ccc(C#N)cc1F — higher, 5.85%
- CC(C)Cc1ccc(C(C)C(=N)N)cc1 (centres undefined) — lower, -18.4%
- COc1ccc(S(=O)(=O)N(CC(=O)NCc2ccco2)c2ccc(F)cc2)cc1 — higher, 10.5%
- Cc1ccccc1-c1ccc(Nc2ccc(C(=O)N3CCOCC3)cc2)nn1 — lower, 0.851%
- COC1=C(N2CCOCC2)C(=O)c2ccccc2C1=O — higher, 17.1%
- Nc1nnn(CC(=O)N/N=C/c2ccccc2)n1 — higher, 14.3%
- Nc1nnnn1CC(=O)N/N=C/c1ccc(-c2cccc(Cl)c2)o1 — lower, 0.676%
- Cc1ccc(-n2c(=O)cc(N3CCN(Cc4ccccc4)CC3)[nH]c2=O)cc1 — higher, 27.6%
- CN(C)S(=O)(=O)c1ccc(N2CCCC2)c(C(=O)Nc2ccc(Br)cc2F)c1 — higher, 16.4%
- CN1CCC(N(C)S(=O)(=O)c2ccc(NC(=O)c3cccc(C#N)c3)cc2)CC1 — lower, -11.1%
- Cc1ccc2nc(NC(=O)C3CSC4(C)CCC(=O)N34)sc2c1 (centres undefined) — higher, 11.9%
- O=C(COc1ccccc1O)NC1CCCC1 — higher, 7.91%
- CCCCCCc1ccc(O)cc1O — higher, 26.2%
- Cc1c(CC(=O)NCCCCCC(=O)O)c(=O)oc2cc3occ(-c4ccccc4)c3cc12 — higher, 7.02%
- COc1ccc(N2CCN(C(CNS(=O)(=O)c3ccc(C)cc3)c3ccccc3)CC2)cc1 (centres undefined) — higher, 10.9%
- CCC1CO/C(=C(\C(=C(Cl)Cl)N2CCOCC2)[N+](=O)[O-])N1 (centres undefined) — higher, 4.94%
- CCc1ccc2nc(N(CCCN(C)C)C(=O)c3ccc4c(c3)OCCO4)sc2c1 — higher, 39.7%
- CC1CCN(C(=O)c2cccc(S(=O)(=O)N3CCCc4ccccc43)c2)CC1 — higher, 16.9%
- COc1cccc(C(=O)Nc2nc3ccc(S(C)(=O)=O)cc3s2)c1 — lower, -20.5%
- CCOc1ccc2nc(N(CCCN(C)C)C(=O)c3ccc(C(=O)c4ccccc4)cc3)sc2c1 — higher, 48.2%
- COc1ccc2sc(N(CCCN(C)C)C(=O)c3ccc(S(=O)(=O)N(C)C4CCCCC4)cc3)nc2c1 — higher, 19.3%
- Cc1ccc2nc(N(CCN(C)C)C(=O)C3=COCCO3)sc2c1 — higher, 23.3%
- CS(=O)(=O)c1ccc2nc(NC(=O)c3ccc(Cl)nc3)sc2c1 — higher, 20.5%
- CCN(CC)CCn1cnc2c1c(=O)n(CCOC(=O)c1cc(OC)c(OC)c(OC)c1)c(=O)n2C — higher, 11.6%
- CCN(CC)CCN1C(=O)C2C(C(=O)Nc3ccc(Br)cc3)C3C=CC2(O3)C1C(=O)NC1CCCCC1 (centres undefined) — lower, -3.95%
- CC(C)CN1CCNC(=O)C1CC(=O)N(C)CC1CCOCC1 (centres undefined) — higher, 11.5%
- Cc1ccc(CNC(=O)c2ccc(CS(=O)Cc3cccc(Cl)c3)o2)cc1 (centres undefined) — lower, -2.29%
- O=C(CCc1ccccc1Cl)Nc1ccc(S(=O)(=O)Nc2nccs2)cc1 — higher, 7.38%
- O=C(COC(=O)c1cccnc1Cl)Nc1ccc(S(=O)(=O)N2CCOCC2)cc1 — higher, 5.66%

With `O=C(Nc1ccc2ccccc2c1)Nc1ccc2snnc2c1` the inhibition was 88.1% (active).
In the case of `CCN(CC)S(=O)(=O)c1ccc(NC(=O)c2cccnc2Cl)c(NC(=O)c2cccnc2Cl)c1`, the inhibition is reported as 94.7% (active).
`COc1ccc(OC)c(NC(=O)c2sc3nc(C)cc(C)c3c2N)c1` was tested, and the inhibition was 58.3% (active).
In the case of `COCCCNc1nc2c(-c3cccc(C)c3)nnn2c2ccc(Cl)cc12`, the inhibition is reported as 55.3% (active).
For `O=C1NC[C@@H](c2ccccc2)OC(=O)[C@H](Cc2ccc(F)cc2)CC/C=C/C[C@H]1CC(=O)N(CCO)Cc1ccccc1`, the inhibition was 59.7% (active).
For `CCCC(O)(CCC)C(=O)NN(C(=O)CCl)c1cccc(C)c1`, the inhibition was 94% (active).
`CCCCC(O)(CCCC)C(=O)NN(C(=O)CCl)c1ccccc1` was tested, and the inhibition was 87.3% (active).
For `O=C(/C(=C/c1cccc(Cl)c1)c1nc2ccccc2[nH]1)c1ccccc1`, the inhibition was 100% (active).
With `Cc1cccc(-n2c(C)cc(/C=N\NC(=O)c3cccs3)c2C)c1` the inhibition was 67.2% (active).
With `CCOC(=O)C1=C(NC(=S)NC(=O)c2ccccc2)c2ccccc2CC1(C)C` the inhibition was 51.4% (active).
With `N#Cc1ccc(C(=O)Nc2cccc3cccnc23)c(F)c1` the inhibition was 56.2% (active).
`Cc1oc2c(c1C(=O)N1CCOCC1)C(=O)c1ccccc1C2=O` was tested, and the inhibition was 53.6% (active).
For `O=C(Cn1nnc(-c2ccccc2)n1)N/N=C/c1ccc(-c2ccc(Cl)cc2)o1`, the inhibition was 69.4% (active).
In the case of `CCCCCCc1cc2cc(-c3nnc(-c4ccccc4)o3)c(=O)oc2cc1O`, the inhibition is reported as 84.7% (active).
`CN(C)CCCN(C(=O)c1ccc(S(=O)(=O)N2CCCCCC2)cc1)c1nc2ccc(Br)cc2s1` was tested, and the inhibition was 70.8% (active).
In the case of `CN(C)CCCN(C(=O)c1ccc(S(=O)(=O)N2CCCc3ccccc32)cc1)c1nc2ccc(F)cc2s1`, the inhibition is reported as 76% (active).
With `CS(=O)(=O)c1ccc2nc(NC(=O)c3ccc(N4CCCC4=O)cc3)sc2c1` the inhibition was 56.8% (active).
With `CN(C)CCCN(C(=O)c1ccc(S(=O)(=O)N2CCCCCC2)cc1)c1nc2cc3c(cc2s1)OCCO3` the inhibition was 52.3% (active).
